Here are results for 40 compounds from PubChem BioAssay (Tox21).

Each structure is given as a SMILES string. Records with an inconclusive call do not appear. Unmarked numbers belong to inactive results. Active and inactive are the calls of the source. The call rests on the fitted dose curve; in most records, active means well fitted activation curve with a large enough effect in the signal ratio in the repeat runs (not every such curve was filed as active); inconclusive means weak or mixed curves, or effect the other way; inactive means no such curve, though single readings can be large or run the other way; the % refers to the signal ratio.
On the % scale 0 is the no-effect control and ±100 the full control effect.

Chain of Peroxisome proliferator-activated receptor gamma (Homo sapiens) (P37231 whole entry, looked up): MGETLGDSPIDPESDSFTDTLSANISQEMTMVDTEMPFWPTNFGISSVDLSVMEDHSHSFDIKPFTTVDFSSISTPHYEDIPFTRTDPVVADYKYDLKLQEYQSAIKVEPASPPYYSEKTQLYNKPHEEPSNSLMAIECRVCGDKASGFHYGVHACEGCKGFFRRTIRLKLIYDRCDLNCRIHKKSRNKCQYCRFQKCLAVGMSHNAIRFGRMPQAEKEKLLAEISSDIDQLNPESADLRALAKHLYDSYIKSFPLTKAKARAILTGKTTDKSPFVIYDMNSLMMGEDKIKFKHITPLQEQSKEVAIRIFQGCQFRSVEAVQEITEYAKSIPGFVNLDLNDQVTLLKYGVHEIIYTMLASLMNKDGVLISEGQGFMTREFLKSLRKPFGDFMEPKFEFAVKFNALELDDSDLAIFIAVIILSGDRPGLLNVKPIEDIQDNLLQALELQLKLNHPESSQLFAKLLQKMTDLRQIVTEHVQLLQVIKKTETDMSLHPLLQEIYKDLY

For this assay, the target named is Peroxisome proliferator-activated receptor gamma (Homo sapiens) (UniProt P37231). Nature of the assay: qHTS assay to identify small molecule agonists of the peroxisome proliferator-activated receptor gamma (PPARg) signaling pathway (AID 743094). As to conditions: HEK293H PPARg-UAS-bla, beta-lactamase FRET ratio, 17 h; series mostly up to 57 µM; activation: at the top concentration. The text has this:
U.S. Tox21 Program National Center for Advancing Translational Sciences [NCATS] NIH Chemical Genomics Center [NCGC] U.S. Environmental Protection Agency [EPA] National Institutes of Environmental Health Sciences [NIEHS] National Toxicology Program [NTP] U.S. Food and Drug Administration [FDA] Tox21 Assay Overview: The peroxisome proliferator-activated receptors (PPARs) are lipid-activated transcription factors of the nuclear receptor superfamily with three distinct subtypes namely PPAR alpha, PPAR delta (also called PPAR beta) and PPAR gamma (PPARg). All these subtypes heterodimerize with Retinoid X receptor (RXR) and these heterodimers regulate transcription of various genes. PPAR-gamma receptor (glitazone receptor) is involved in the regulation of glucose and lipid metabolism. To identify the compounds that activate PPAR-gamma signaling, GeneBLAzer PPAR gamma UAS-bla HEK293H cell line (Invitrogen, Carlsbad, CA, USA) containing a beta-lactamase reporter gene under control of the control of an upstream activator sequence (UAS) stably integrated into HEK293H cells was used to screen Tox21 compound library.
Tox21 Assay Protocol Summary: PPARg-bla cells were dispensed at 3000 cells/6uL/well in 1536-well black wall/clear bottom plates using a Multidrop Combi (Thermo Fisher Scientific, Waltham, MA) dispenser. After the assay plates were incubated at 37C and 5% CO2 for 5 h, 23 nL of compounds dissolved in DMSO, positive controls or DMSO only was transferred to the assay plate by a Pintool station (Kalypsys, San Diego, CA). The assay plates were incubated at 37C for 17 h. After 1 uL of LiveBLAzerTM B/G FRET substrate was added using a Bioraptr Flying Reagent Dispenser (FRD) workstation (Beckman Coulter, Indianapolis, IN, USA), the plates were incubated at room temperature for 1 h, and fluorescence intensity was measured by an Envision plate reader (PerkinElmer, Shelton, CT).
A general note: Quantitative high-throughput screening tests each substance at several concentrations.
In the case of `Nc1ccccc1C(=O)OCCc1ccccc1`, the Potency result was “inactive”.
As for `NP(N)(=O)NC(=O)c1ccc(F)cc1`, the “activation” value is 2.26%.
On the same count and under the same terms, the value for `CC(C)C1(C)N=C(c2ncccc2C(=O)O)NC1=O` (stereo not given) was -3.21%.
With `CC(O)CN1CCN(CC(=O)[O-])CCN(CC(=O)[O-])CCN(CC(=O)[O-])CC1.[Gd+3]` (stereo not given), the Potency result was “inactive”.
On the same count and under the same terms, the value for `Cc1ccc(N)c(C)c1` was “inactive”.
Consider `COC1=CC(=O)O[C@@H](/C=C/c2ccc3c(c2)OCO3)C1`, for which the “activation” value was 3.31%.
Turning to `C[Si](Cn1cncn1)(c1ccc(F)cc1)c1ccc(F)cc1`, the “activation” value is -4.72%.
Still for that read-out and setting: then `CC(C)(C#N)C(C)(C)C#N`, with -0.0608% [at 78.9 µM]; and `O=C(N/N=C/c1ccc([N+](=O)[O-])o1)c1cc([N+](=O)[O-])cc([N+](=O)[O-])c1O`, with -1.56%.
On to `CCC(C)(C)c1ccc(O)c(C(C)(C)CC)c1`, for which the Potency entry is “inactive”.
Regarding `O=[N+]([O-])O[C@H]1CO[C@H]2[C@@H]1OC[C@H]2O[N+](=O)[O-]`, the “activation” value is 0.0197%.
Same read-out and setting: then `CNC(=O)Oc1cccc(N=CN(C)C)c1`, with -0.168%; and `CCc1ccccc1N`, with -2.48%.
Consider `CC(C)(c1ccccc1)c1cc(-n2nc3ccccc3n2)c(O)c(C(C)(C)c2ccccc2)c1`, for which the “activation” value was -8.12%.
The same measure, in the same setting: the value for `C1CCNCC1` was 4.41% [at 78.9 µM]; that for `Cc1nc2ccccc2c(=O)n1-c1ccccc1Cl` was 2.48%.
On the same count and under the same terms, the value for `CCC(C)(C)O` was 0.619%; that for `O=C(Cl)OCCOCCOC(=O)Cl` was 5.61%; that for `CCCC1CCCCN1` (stereo not given) was -1.52%.
On the same count and under the same terms, then `O=C(N[C@H]1CN2CCC1CC2)c1ccc2c(c1)OCCO2`, with 3.94%; and `CCC(C)Cl` (stereo not given), with 0.601%.
In the case of `CN1C[C@H](C(=O)N[C@]2(C)O[C@@]3(O)[C@@H]4CCCN4C(=O)[C@H](Cc4ccccc4)N3C2=O)C=C2c3cccc4[nH]cc(c34)C[C@H]21`, the Potency entry was “inactive”.
With `O=C=NC1CCCCC1`, the “activation” value was -3.23%.
The same measure, in the same setting: the value for `NC(=O)CF` was -7.34%; that for `CC(=O)OC(c1ccccc1)C(Cl)(Cl)Cl` (stereo not given) was -2.99%; that for `CCC[N+](CCC)(CCC)CCC` was -7.76%.
As for `CCOc1cccc(C2(N3CCN(c4ccccc4)CC3)CCC(C)CC2)c1` (stereo not given), the “activation” value was -7.13%.
Same read-out and setting: then `SCc1ccccc1`, with 0.0511% [at 78.9 µM]; and `CCOP(=S)(OCC)Oc1ccc(S(C)=O)cc1` (stereo not given), with -3.79%.
As for `N#CC(C#N)=C(C#N)C#N`, the “activation” value was -1.11% [at 78.9 µM].
Still for that read-out and setting: the value for `CCCCCCCCCCCCCCCl` was -3.54% [at 78.9 µM].
With `CC(C)c1ccc(OP(=O)(Oc2ccc(C(C)C)cc2)Oc2ccc(C(C)C)cc2)cc1`, the Potency entry is “inactive”.
As for `NNCCO`, the “activation” value was -3.28%.
The same measure, in the same setting: then `C=CCc1ccc(OC(=O)Cc2ccccc2)c(OC)c1`, with 5.23%; and `CCCCCCCCCCCCN=C(N)N`, with 0.522% [at 3.17 µM].
Same read-out and setting: the value for `C=CCOCC1CO1` (stereo not given) was 0.0255%; that for `C[C@H]1O[C@H](OC2[C@@H](O)[C@@H](O)C(O)[C@H](O)[C@H]2O)[C@@H](N)C[C@@H]1N=C(N)C(=O)O` (stereo not given in full) was -1.86%.
Same read-out and setting: then `CC(C)c1ccc(NC(=O)N(C)C)cc1`, with 3.69%; and `CCCCC(CC)CO[N+](=O)[O-]` (stereo not given), with 2.04%.
Consider `CC(Oc1cccc(Cl)c1)C(=O)O` (stereo not given), for which the “activation” value is 5.97%.
